This is a sample that favours compounds with a hit; in the whole collection about 10% have one here.
FLuc inh-1: Photinus pyralis luciferase inhibition | actives 2.5% (n = 76,000) | purified P. pyralis luciferase, luminescence, biochemical | Potency, µM (doses to about 115 µM), usual class: inhibitors | AID 1347043 | P08659; further: on the % scale 0 is the no-effect control and ±100 the full control effect; nearly all actives have a fitted effect of over 65% in size
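Purified P. pyralis luciferase (10nM final) in 50mM Tris acetate pH 7.5, 10mM Mg acetate, 0.01% Tween-20, 0.05% BSA with 10uM D-luciferin and 10uM ATP. Compounds titrated qHTS. Luminescence imaged on CCD.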
GPT2 inh: blocks human glutamate pyruvate transaminase 2; Q8TD30; Recombinant GPT2, coupled pyruvate oxidase/HRP Amplex Red fluorescence; Potency, µM (highest dose often 57.7 µM), without a hit: top-dose activity change, negative = inhibition, actives largely listed as inhibitors; actives 0.25% (n = 100,000); further: on the % scale 0 is the no-effect control and ±100 the full control effect; nearly all actives have a fitted effect of over 60% in size
Target sequence (Q8TD30 whole entry, looked up): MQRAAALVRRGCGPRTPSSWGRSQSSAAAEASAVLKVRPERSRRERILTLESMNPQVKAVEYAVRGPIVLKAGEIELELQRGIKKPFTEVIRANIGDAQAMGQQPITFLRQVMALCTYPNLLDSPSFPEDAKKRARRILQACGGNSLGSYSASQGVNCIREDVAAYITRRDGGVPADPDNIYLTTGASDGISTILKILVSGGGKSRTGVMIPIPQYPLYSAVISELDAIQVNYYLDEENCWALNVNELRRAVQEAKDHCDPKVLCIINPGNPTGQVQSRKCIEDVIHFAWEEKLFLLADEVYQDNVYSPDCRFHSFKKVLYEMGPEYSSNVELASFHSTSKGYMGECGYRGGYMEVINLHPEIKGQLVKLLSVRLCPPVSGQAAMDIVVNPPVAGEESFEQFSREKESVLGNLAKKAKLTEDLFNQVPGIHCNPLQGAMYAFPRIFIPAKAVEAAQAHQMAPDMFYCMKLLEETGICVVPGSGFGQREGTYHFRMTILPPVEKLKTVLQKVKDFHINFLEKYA
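Recombinant GPT2 (10ng/uL) with 250uM a-KG and 2mM L-alanine, 30 min at room temperature, in HEPES pH 7.5 buffer. Pyruvate detected by pyruvate oxidase/HRP/Amplex Red fluorescence after 30 min in the dark; AOA (50uM) as positive control.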
3T3 cytotox: cytotoxic compounds in NIH 3T3 cells. NIH 3T3 viability, CellTiter-Glo ATP luminescence, 48-72 h. actives 4.3% (n = 94,000). Potency, µM (highest dose often 96.7 µM), for inactives: at the top dose activity change, negative = cytotoxicity, usual class: inhibitors; further: on the % scale 0 is the no-effect control and ±100 the full control effect; nearly all actives have a fitted effect of over 55% in size
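Cytotoxicity is measured as loss of cellular ATP: NIH 3T3 cells (400/well) are exposed to compound for 48 or 72 hr at 37 °C, then CellTiter-Glo luminescence is imaged after 10 min at room temperature.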
NPR1 antag: human Npr1 receptor antagonism; P16066; HEK293 hNpr1 GloSensor cGMP, ANP-stimulated luminescence; Potency, µM (doses to about 46.3 µM), for inactives: at the top dose activity change, negative = inhibition, hits mostly inhibitors; actives 1.6% (n = 76,000); calls by dose curve; further: on the % scale 0 is the no-effect control and ±100 the full control effect; nearly all actives have a fitted effect of over 60% in size
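HEK293 cells stably expressing human Npr1 and cGMP GloSensor pGS-40F, loaded 2 h with 2% GloSensor reagent, given compound 30 min at room temperature. Luminescence read before and 20 min after 0.1 nM hNppA.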
HEK cytotox: kills HEK 293 cells. HEK 293 viability, ATP luminescence (CellTiter-Glo), 48-72 h. Potency, µM (doses to about 115 µM), for the others: at the highest dose activity change, negative = cytotoxicity, actives largely listed as inhibitors. actives 6.6% (n = 94,000). AID 1345083; further: on the % scale 0 is the no-effect control and ±100 the full control effect; nearly all actives have a fitted effect of over 60% in size
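HEK 293 cells at 250 cells/well were exposed to compounds by pintool transfer for 48 or 72 hr at 37 degree Celsius, 5% CO2. Viability was read as ATP-coupled luminescence with CellTiter-Glo after 10 min at room temperature.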
FLuc SDR no ATP: stabilizes firefly luciferase without ATP; shares compounds with FLuc inh-1; Purified FLuc-C-HiBiT, Nano-Glo HiBiT luminescence, no ATP; Potency, µM (titrated, usually from 32.7 µM), for inactives: top-dose activation (signal gain), usual class: activators; actives 7.8% (n = 1,300); further: nearly all actives have a fitted effect of over 55% in size
FLuc SDR ATP: binders stabilizing firefly luciferase, plus ATP; purified FLuc-C-HiBiT + ATP, HiBiT complementation luminescence; shares compounds with FLuc inh-1; Potency, µM (highest dose often 32.7 µM), without a hit: at the highest dose activation (gain of signal), actives largely listed as activators; actives 8.7% (n = 1,300); AID 1963319;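 further: signal reports ligand binding via conformational change of the enzyme rather than luciferase catalysis; % of control where 0% means no effect; nearly all actives have a fitted effect of over 55% in size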
FLuc inh-2: firefly luciferase enzyme inhibition | shares compounds with FLuc inh-1 | purified FLuc-C-HiBiT enzyme, luciferin luminescence | Potency, µM (series often up to 32.7 µM), inactives show at the highest dose activity change, negative = inhibition, actives largely listed as inhibitors | actives 42% (n = 1,300) | AID 1963320; further: on the % scale 0 is the no-effect control and ±100 the full control effect; nearly all actives have a fitted effect of over 70% in size
An asterisk follows results filed as active; i = inactive; ? = inconclusive; nt = not tested or not shown; [ ] = remark or other dose. Unless noted, the call rests on the fitted dose curve; in most records, active means well fitted curve in the direction sought with a large enough effect; inconclusive means small, poorly fitted or top-dose-only effect, or another doubt; inactive means no such curve, though single readings can be large; an effect the other way counts as inactive or inconclusive. Potency means the concentration at half of the fitted maximal effect.

SMILES	FLuc inh-1	GPT2 inh	3T3 cytotox	NPR1 antag	HEK cytotox	FLuc SDR no ATP	FLuc SDR ATP	FLuc inh-2
CCC(=O)Nc1cc2nn(-c3ccc(C)cc3)nc2cc1C	nt	nt	nt	nt	nt	?	?	0.39µM*
CC[n+]1c(/C=C/N(C)c2ccccc2)n(-c2ccccc2)c2ccc(-c3nc4ccccc4s3)cc21	nt	nt	nt	nt	nt	9%	7%	?
Cc1ccc2nc(-c3ccc4nc(-c5ccc(NC(=O)c6cccc(Cl)c6)cc5)sc4c3)sc2c1S(=O)(=O)O	nt	nt	nt	nt	nt	2%	3%	?
O=C1CC2(CCN([S+](=O)([O-])c3cccs3)CC2)Oc2ccccc2N1	i	i	?	8%	?	nt	nt	nt
O=C(COc1ccc(F)cc1)N1CCOc2ccc(CN3CCc4ccccc4C3)cc2C1	i	i	?	?	?	nt	nt	nt
COc1ccc(C(=O)NC2CCN(c3cc(-c4ccccc4)[nH]n3)C2)cc1F (centres undefined)	i	?	?	5%	?	nt	nt	nt
CC(C)c1ccc(NC(=O)O[C@@H]2CO[C@H]3[C@@H]2OC[C@@H]3NS(=O)(=O)c2cccs2)cc1	11µM*	2%	?	0%	?	16%	10%	?
COc1ccccc1Nc1ccnc(N2CCC(NC(=O)c3ccccc3)CC2)n1	nt	0%	-10%	nt	?	nt	nt	nt
O=C(c1cn(CCC2CCCCC2)nn1)N1CCN(C(=O)c2ccco2)CC1	i	-13%	-20%	-1%	-3%	nt	nt	nt
CCN(CC)C(=O)N1CCOC(c2ccc3cc(OC)ccc3c2)C1 (centres undefined)	1.6µM*	5%	?	11µM*	?	30%	?	5.6µM*
Cc1cc(CNC(=O)C2(C(N)=O)CC2)c2[nH]c(-c3ccccc3)c(C)c2c1	13µM*	-23%	?	?	22µM*	26%	?	11µM*
C[S+](=O)([O-])N1CCC2(CC1)CC(Cc1ccccc1)=NO2	nt	5%	?	nt	i	nt	nt	nt
COCCc1noc(CC2CCOC3(CCN(Cc4cccc(OC)c4OC)CC3)C2)n1 (centres undefined)	i	i	2%	4%	-4%	nt	nt	nt
CNC(=O)c1cc(C2CC2)nc2onc(C3CCN(C(=O)COC)C3)c12 (centres undefined)	nt	nt	3%[138 µM]	nt	2%[172 µM]	nt	nt	nt
Cc1cc(-c2nc(-c3c(C)noc3C)cc3c2cc(C)n3CCN(C)C)ccn1	i	-26%[88.5 µM]	?	-5%[70.6 µM]	?	nt	nt	nt
C[C@@H]1CN(C(=O)c2cccc(C#N)c2)C[C@]1(C)O	i	i	2%	-1%	-6%	nt	nt	nt
CCc1ccc(CNC(=O)C2CCCN(c3nn4cc(-c5ccc(F)cc5)nc4s3)C2)cc1 (centres undefined)	nt	nt	nt	nt	nt	12%	15%	-20%
O=c1c2nc(-c3ccc(Cl)cc3)ccc2ncn1Cc1ccccn1	i	-4%[88.5 µM]	?	0%[70.6 µM]	?	nt	nt	nt
CCc1ccc2oc(-c3ccc(NC(=O)c4ccc(OC)c(Br)c4)cc3)nc2c1	nt	nt	nt	nt	nt	12%	8%	-12%
Cc1c(NC(=O)c2cccc(Cl)c2Cl)cccc1-c1nc2ccccc2s1	nt	nt	nt	nt	nt	17%	12%	-18%
O=c1[nH]nc2n1CCCCC2	i	i	-12%	11%	-10%	13%	11%	-3%
CCN1C(=O)C2CC3(CCN(Cc4ccc5[nH]ccc5c4)CC3)CN2C1=O (centres undefined)	i	-5%	-2%	4%	-2%	nt	nt	nt
COc1ccc(CNC(=O)C[C@@H]2O[C@H](Cn3cc(CN(C)Cc4ccccc4)nn3)[C@@H](O)[C@H]2O)cc1	i	3%	-14%	-1%	-1%	nt	nt	nt
CCN(c1ncnc2c1cnn2-c1cccc(Cl)c1)C1CCCCC1	nt	nt	nt	nt	nt	27%	?	5.6µM*
CCCNC1(Cc2cc(COc3ccccc3)on2)COC1	i	i	-1%[138 µM]	2%[70.6 µM]	-3%[172 µM]	nt	nt	nt
SMILES	FLuc inh-1	GPT2 inh	3T3 cytotox	NPR1 antag	HEK cytotox	FLuc SDR no ATP	FLuc SDR ATP	FLuc inh-2
CN1CCc2nc3sc(C(=O)Nc4cccc(C#N)c4)c(N)c3cc2C1	nt	nt	nt	nt	nt	14%	16%	-12%
COC(=O)C1=C(C)N=C2SC=C(CC(=O)NCC3CC3)N2C1c1cccc([N+](=O)[O-])c1 (centres undefined)	i	i	-14%	-4%	-2%	nt	nt	nt
COc1cccc(C(=O)NC2CCN(c3cn[nH]c(=O)c3)CC2)c1	i	i	-6%	9%	-1%	nt	nt	nt
O=C(Nc1ccc(F)cc1)c1cc2cccnn2n1	14µM*	i	?	4%[70.6 µM]	?	25%[49.3 µM]	19%[49.3 µM]	?
CC(=O)N1CCNc2cc(-c3ccccc3F)ncc2C1	nt	nt	nt	nt	nt	15%[65.7 µM]	12%[65.7 µM]	?
CN(Cc1ccc(F)cc1)C(=O)Nc1ccccc1	i	-3%[88.5 µM]	?	0%[70.6 µM]	-25%[172 µM]	nt	nt	nt
O=C(Nc1ccc(Cl)cc1Cl)c1cnn2c1CN(C(=O)c1ccccc1F)CC2	nt	i	-22%	nt	-8%	nt	nt	nt
COc1ccc2cc(C3CN(C(=O)CCc4n[nH]c(C)n4)CCO3)ccc2c1 (centres undefined)	2.5µM*	-3%	?	?	-24%	?	?	9.9µM*
Cc1nn(-c2ccccc2)c2c1C(C1CC1)N(C1CN(C(=O)c3ccc(C(F)(F)F)cc3)C1)C2=O (centres undefined)	nt	nt	-28%	nt	?	nt	nt	nt
C[C@H](C(=O)N1CCCC1)C1CC[C@@]2(C)Cc3sc(-c4ccccc4)nc3[C@@H](C)[C@@H]2[C@H]1O (some centres undefined)	8.9µM*	2%	?	?	45µM*	3.1µM*	2.2µM*	2µM*
Cc1oc(C(O)c2ccccc2F)nc1C(=O)Nc1ccc(N2CCOCC2)cc1 (centres undefined)	10µM*	i	-25%[138 µM]	-2%[70.6 µM]	?	?	?	16µM*
Cc1ccc(NC(=O)c2cc(-c3ccc(Cl)cc3Cl)c3nncn3n2)cc1	nt	1%	-19%	nt	0%	nt	nt	nt
CCOc1cc2c(cn1)NCCN(Cc1ccccc1OC)C2	i	-10%[88.5 µM]	?	5%[70.6 µM]	?	nt	nt	nt
O=C(Nc1cccc(Br)c1)c1cc(-c2ccc3c(c2)OCCO3)on1	nt	nt	nt	nt	nt	?	?	0.99µM*
COc1ccc(C(=O)N2CCN(c3nccc(Nc4ccccc4F)n3)CC2)cc1	nt	3%	?	nt	?	nt	nt	nt
COCCn1c(=O)c(C(=O)NC(C)C)nc2cccnc21	nt	-7%[88.5 µM]	-11%[138 µM]	nt	i	nt	nt	nt
